The structures appear in SMILES notation. The source made the active and inactive calls. The calls were made as follows: active = hit-call score of the fitted dose curve at least 0.9, where 1 is the maximum; inactive = score below 0.9.

A short description of assay [1]: ATG_CRE_CIS: Attagene CIS-FACTORIAL HepG2 Assay for human cAMP Responsive Element (CRE) binding protein 3 (AID 2282926). The note with it: HepG2 CRE cis-reporter, Attagene multiplexed mRNA; actives raise or lower the signal. A digest of the protocol: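 We dosed HepG2 cells bearing multiple cis-promoter reporter units for 24 h and measured reporter mRNA by RT-PCR with capillary electrophoresis detection. Bidirectional concentration-response fitting used DMSO as negative control.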

The target in assay [2] is CCAAT/enhancer-binding protein beta (Homo sapiens) (UniProt P17676). Nature of the assay: ATG_C_EBP_CIS: Attagene CIS-FACTORIAL HepG2 Assay for human CCAAT/Enhancer Binding Protein (C/EBP) beta (AID 2282927). The note with it: HepG2 Attagene cis-factorial transcription factor reporter; actives raise or lower the signal. A digest of the protocol: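 Endogenous transcription factor activity in human liver HepG2 cells is inferred from induction of a CEBPB-linked reporter mRNA. Exposure lasts 24 h; activity is fitted in both directions relative to DMSO.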
Chain of CCAAT/enhancer-binding protein beta (Homo sapiens) (P17676 whole entry, looked up): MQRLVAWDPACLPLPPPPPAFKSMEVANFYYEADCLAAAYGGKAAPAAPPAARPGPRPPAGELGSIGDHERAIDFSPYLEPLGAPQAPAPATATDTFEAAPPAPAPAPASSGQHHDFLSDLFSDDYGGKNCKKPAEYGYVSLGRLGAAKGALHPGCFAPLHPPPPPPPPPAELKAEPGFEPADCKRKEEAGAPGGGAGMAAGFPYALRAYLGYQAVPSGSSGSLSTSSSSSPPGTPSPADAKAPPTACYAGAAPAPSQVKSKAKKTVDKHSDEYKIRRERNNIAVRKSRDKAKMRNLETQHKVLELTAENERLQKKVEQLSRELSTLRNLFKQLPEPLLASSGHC

Assay [3] in a line: ATG_CMV_CIS: Attagene CIS-FACTORIAL HepG2 Assay for human CMV (Internal Marker) (AID 2282928).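 Also: endpoint acts as a background internal control marker rather than a target.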 The note with it: HepG2 CMV promoter reporter, transcription factor profiling; actives raise or lower the signal. In outline:
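After transient transfection of HepG2 with reporter transcription units driven by cis-regulatory promoters, cells receive test chemical for 24 h. Labeled reporter amplicons, digested with HpaI, are sized and quantified by capillary electrophoresis against DMSO.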

Assay [4] can be described thus: ATG_DR4_LXR_CIS: Attagene CIS-FACTORIAL HepG2 Assay for human Liver X Receptor (LXR), DR4 submotif (AID 2282929). The note with it: HepG2 Attagene DR4 cis-reporter, mRNA transcription; actives raise or lower the signal. A digest of the protocol:
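HepG2 cells were transiently transfected with multiple cis-regulated reporter units and dosed for 24 hours. The DR4 reporter mRNA was quantified by RT-PCR, 6-FAM labelling and capillary electrophoresis. Bidirectional fits used DMSO as baseline.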

Assay [5] has as its target Aryl hydrocarbon receptor (Homo sapiens) (UniProt P35869). Nature of the assay: ATG_Ahr_CIS: Attagene CIS-FACTORIAL HepG2 Assay for human Aryl Hydrocarbon Receptor (Ahr) (AID 2282930). The note with it: HepG2 AhR cis-factorial reporter transcription; actives raise or lower the signal. A digest of the protocol:
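Transient MRTU transfection of HepG2 → 24 h compound exposure → total RNA, oligo(dT) RT → PCR, 6-FAM extension, HpaI cut → CE fluorescence. DMSO = baseline; bidirectional curve fit.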

A short description of assay [6]: ATG_AP_1_CIS: Attagene CIS-FACTORIAL HepG2 Assay for human Activator Protein 1 (AP-1) (AID 2282931). Particulars: HepG2 Attagene cis-factorial AP-1 reporter mRNA; actives raise or lower the signal. A digest of the protocol:
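HepG2 cells transiently transfected with cis-element-driven reporter transcription units, dosed for 24 hours. Reporter mRNA measured by RT-PCR, 6-FAM labelling, HpaI digestion and capillary electrophoresis. Bidirectional fitting against DMSO baseline.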

The nature of assay [7]: ATG_AP_2_CIS: Attagene CIS-FACTORIAL HepG2 Assay for human Activator Protein 2 (AP-2) (AID 2282932). Particulars: HepG2 AP-2 cis-reporter, Attagene transcription factor profiling; actives raise or lower the signal. A digest of the protocol:
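Step one: transient transfection of HepG2 with reporter transcription units. Step two: 24 h chemical exposure. Step three: RNA extraction, RT-PCR, labelled fragment analysis by capillary electrophoresis; DMSO serves as baseline.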

A short description of assay [8]: ATG_BRE_CIS: Attagene CIS-FACTORIAL HepG2 Assay for human Bone Morphogenetic Protein (BMP) Response Element (BRE) (AID 2282933). The note with it: HepG2 BMP response element reporter, Attagene transcription factor profiling; actives raise or lower the signal. In outline:
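After a 24 h chemical treatment, transiently transfected HepG2 cells were lysed for RNA; reporter transcripts were quantified by fluorescent RT-PCR and capillary electrophoresis, normalised to DMSO.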

The target in assay [9] is Transcription factor E2F1 (Homo sapiens) (UniProt Q01094). Nature of the assay: ATG_E2F_CIS: Attagene CIS-FACTORIAL HepG2 Assay for human E2F Transcription Factor 1 (AID 2282935). Particulars: HepG2 Attagene cis-reporter, E2F reporter RNA transcripts; actives raise or lower the signal. A digest of the protocol: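 Total RNA from 24 h-treated, reporter-transfected HepG2 cells undergoes DNase I treatment, oligo(dT) reverse transcription, PCR and 6-FAM primer extension before capillary electrophoresis.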
Chain of Transcription factor E2F1 (Homo sapiens) (Q01094 whole entry, looked up): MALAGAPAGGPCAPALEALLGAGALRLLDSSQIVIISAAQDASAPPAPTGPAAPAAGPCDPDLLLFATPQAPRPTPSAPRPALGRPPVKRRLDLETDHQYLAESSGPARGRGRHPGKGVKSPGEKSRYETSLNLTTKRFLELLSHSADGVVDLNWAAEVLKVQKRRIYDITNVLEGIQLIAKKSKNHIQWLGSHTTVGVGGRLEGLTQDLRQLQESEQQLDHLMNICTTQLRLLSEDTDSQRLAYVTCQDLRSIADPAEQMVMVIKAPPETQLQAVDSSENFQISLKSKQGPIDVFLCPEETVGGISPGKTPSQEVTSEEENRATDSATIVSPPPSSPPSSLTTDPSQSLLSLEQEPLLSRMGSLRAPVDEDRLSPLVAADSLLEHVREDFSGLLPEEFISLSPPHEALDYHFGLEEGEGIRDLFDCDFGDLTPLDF

The nature of assay [10]: ATG_E_Box_CIS: Attagene CIS-FACTORIAL HepG2 Assay for human Enhancer Box (E-box) (AID 2282936). The note with it: HepG2 E-box cis-reporter transcription, actives raise or lower the signal. In outline: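 DMSO served as negative control and baseline for bidirectional fitting. Human hepatoma HepG2 cells, transiently transfected with cis-reporter constructs, were dosed 24 h; reporter mRNA read by RT-PCR and capillary electrophoresis.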

Assay [11] is described as follows: ATG_M_61_CIS: Attagene CIS-FACTORIAL HepG2 Assay for M61 Transcription Factor (Internal Marker) (AID 2282937). Particulars: HepG2 Attagene CIS-FACTORIAL M61 internal marker reporter; actives raise or lower the signal. In outline:
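HepG2 cells transiently transfected with multiplexed cis-promoter reporter units reporting endogenous transcription factor activity, measured 24 h after dosing. Reporter mRNA quantified by RT-PCR and capillary electrophoresis; bidirectional fit against DMSO baseline.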

Assay [12] can be described thus: ATG_EGR_CIS: Attagene CIS-FACTORIAL HepG2 Assay for human Early Growth Response 1 (EGR1) (AID 2282938). Particulars: HepG2 Attagene CIS-FACTORIAL EGR reporter mRNA; actives raise or lower the signal. In outline:
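HepG2 cells transiently transfected with cis-element-driven multiplexed reporter units, dosed for 24 h. EGR1-element reporter mRNA quantified by RT-PCR, 6-FAM labelling, HpaI digestion and capillary electrophoresis; bidirectional fit versus DMSO.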

Assay [13] can be described thus: ATG_M_19_CIS: Attagene CIS-FACTORIAL HepG2 Assay for M19 Transcription Factor (Internal Marker) (AID 2282939). Particulars: HepG2 Attagene CIS-FACTORIAL M19 internal marker reporter; actives raise or lower the signal. In outline: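 In this multiplexed cell assay, transiently transfected HepG2 reporter units report endogenous transcription-factor activity; after 24 hours of treatment, labelled reporter cDNA fragments are quantified by capillary electrophoresis and fitted bidirectionally against DMSO.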

Assay [14] in a line: ATG_Ets_CIS: Attagene CIS-FACTORIAL HepG2 Assay for human Erythroblast Transformation Specific (ETS) (AID 2282941). The note with it: HepG2 ETS cis-reporter transcription, actives raise or lower the signal. A digest of the protocol:
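Human HepG2 hepatoma cells were transiently transfected with promoter-driven reporter constructs and treated for 24 hours. Reporter transcripts were quantified by RT-PCR with fluorescent primer extension; bidirectional curve fitting used DMSO as reference.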

The target in assay [15] is Hepatocyte nuclear factor 3-beta (Homo sapiens) (UniProt Q9Y261). Nature of the assay: ATG_FoxA2_CIS: Attagene CIS-FACTORIAL HepG2 Assay for human Forkhead box A2 (FOXA2) (AID 2282942). Particulars: HepG2 cis-reporter transcription factor activity, 24 h; actives raise or lower the signal. A digest of the protocol: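 HepG2 transiently transfected with a multiplexed cis-promoter reporter library read endogenous FOXA2 activity. After 24 h compound exposure, reporter mRNA was quantified by RT-PCR, HpaI digestion and capillary electrophoresis. Bidirectional fit against DMSO.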
Chain of Hepatocyte nuclear factor 3-beta (Homo sapiens) (Q9Y261 whole entry, looked up): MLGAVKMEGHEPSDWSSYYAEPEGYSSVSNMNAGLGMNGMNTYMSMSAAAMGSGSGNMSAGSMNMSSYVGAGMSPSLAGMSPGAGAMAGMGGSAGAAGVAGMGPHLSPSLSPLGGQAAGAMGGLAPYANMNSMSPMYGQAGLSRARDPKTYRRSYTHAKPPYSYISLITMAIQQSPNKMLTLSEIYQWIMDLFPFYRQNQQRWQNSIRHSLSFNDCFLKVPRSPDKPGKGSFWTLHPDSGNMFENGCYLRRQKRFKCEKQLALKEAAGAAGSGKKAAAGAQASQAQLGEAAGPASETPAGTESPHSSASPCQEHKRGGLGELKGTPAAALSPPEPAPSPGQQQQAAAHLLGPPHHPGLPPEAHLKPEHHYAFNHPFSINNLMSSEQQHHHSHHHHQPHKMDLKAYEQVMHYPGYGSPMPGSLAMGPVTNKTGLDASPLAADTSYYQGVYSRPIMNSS

The nature of assay [16]: ATG_FoxO_CIS: Attagene CIS-FACTORIAL HepG2 Assay for human Forkhead box O (FoxO) (AID 2282943). Particulars: HepG2 Attagene cis-reporter, FoxO element, mRNA; actives raise or lower the signal. In outline: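 HepG2, transient MRTU transfection (cis element, endogenous TFs). Dose 24 h. TriZol RNA → oligo(dT) RT → PCR → 6-FAM primer extension → HpaI cut → CE. Gain/loss vs DMSO.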

A short description of assay [17]: ATG_GATA_CIS: Attagene CIS-FACTORIAL HepG2 Assay for human GATA Binding Protein (AID 2282944). The note with it: HepG2 GATA cis-element reporter, Attagene multiplex mRNA; actives raise or lower the signal. In outline: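 Measures endogenous transcription factor-driven reporter mRNA in HepG2 cells transiently carrying cis-regulated constructs. 24 h dosing; RNA via oligo(dT) reverse transcription, PCR, HpaI digestion, capillary electrophoresis; fitted relative to DMSO.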

A short description of assay [18]: ATG_GLI_CIS: Attagene CIS-FACTORIAL HepG2 Assay for human Zinc Finger Protein GLI1 (AID 2282945). The note with it: HepG2, Attagene cis-factorial reporter mRNA, GLI element; actives raise or lower the signal. A digest of the protocol: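 Bidirectional curve fits relative to DMSO, using reporter mRNA levels from RT-PCR plus capillary electrophoresis. Cells were HepG2 transiently carrying cis-regulated reporter constructs, harvested 24 h after dosing.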

Assay [19] has as its target Retinoic acid receptor alpha (Homo sapiens) (UniProt P10276). Nature of the assay: ATG_DR5_RAR_CIS: Attagene CIS-FACTORIAL HepG2 Assay for human Retinoic Acid Receptor Alpha (RARE), DR5 submotif (AID 2282934).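 As to AC50: reporter responds to endogenous RAR alpha beta and gamma in HepG2 not RARA alone.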 The note with it: HepG2 Attagene cis-factorial RARE DR5 reporter, mRNA; actives raise or lower the signal. In outline:
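Transient MRTU transfection of HepG2; 24 h compound treatment; TriZol RNA, oligo(dT) RT, PCR, FAM labelling, capillary electrophoresis. Bidirectional fit vs DMSO. Endogenous TF activity at DR5 RARE.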

Assay [20] in a line: ATG_ERE_CIS: Attagene CIS-FACTORIAL HepG2 Assay for Estrogen Response Element (ERE) (AID 2282940). The note with it: HepG2 ERE cis-reporter, Attagene RNA transcript; actives raise or lower the signal. A digest of the protocol: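 Measuring endogenous transcription factor output, the assay doses transfected HepG2 cells for 24 hours and quantifies reporter transcripts by fluorescent RT-PCR and capillary electrophoresis, with DMSO as baseline.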

Chain of Aryl hydrocarbon receptor (Homo sapiens) (P35869 whole entry, looked up): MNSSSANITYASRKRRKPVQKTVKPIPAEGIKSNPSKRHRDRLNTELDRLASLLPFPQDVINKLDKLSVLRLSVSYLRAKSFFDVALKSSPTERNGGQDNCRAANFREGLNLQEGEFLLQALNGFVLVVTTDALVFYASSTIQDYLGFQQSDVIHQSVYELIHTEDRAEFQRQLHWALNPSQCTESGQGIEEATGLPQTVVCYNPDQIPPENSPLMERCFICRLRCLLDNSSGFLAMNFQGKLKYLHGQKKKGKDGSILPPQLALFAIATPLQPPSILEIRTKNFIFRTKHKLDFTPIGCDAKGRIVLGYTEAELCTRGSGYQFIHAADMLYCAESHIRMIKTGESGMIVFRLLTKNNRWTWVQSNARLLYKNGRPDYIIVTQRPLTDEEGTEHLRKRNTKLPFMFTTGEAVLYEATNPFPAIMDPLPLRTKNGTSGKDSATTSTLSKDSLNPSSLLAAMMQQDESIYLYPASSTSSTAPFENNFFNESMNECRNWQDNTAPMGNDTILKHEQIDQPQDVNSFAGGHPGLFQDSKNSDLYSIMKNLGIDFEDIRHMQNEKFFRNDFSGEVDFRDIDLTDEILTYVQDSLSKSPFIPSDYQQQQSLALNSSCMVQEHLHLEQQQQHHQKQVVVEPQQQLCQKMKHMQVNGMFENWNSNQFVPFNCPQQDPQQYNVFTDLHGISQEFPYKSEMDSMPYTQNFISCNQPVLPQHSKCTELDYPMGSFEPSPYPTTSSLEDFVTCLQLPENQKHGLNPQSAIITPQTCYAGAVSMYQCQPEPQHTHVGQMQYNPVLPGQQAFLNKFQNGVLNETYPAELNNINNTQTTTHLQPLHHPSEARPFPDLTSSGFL
Chain of Retinoic acid receptor alpha (Homo sapiens) (P10276 whole entry, looked up): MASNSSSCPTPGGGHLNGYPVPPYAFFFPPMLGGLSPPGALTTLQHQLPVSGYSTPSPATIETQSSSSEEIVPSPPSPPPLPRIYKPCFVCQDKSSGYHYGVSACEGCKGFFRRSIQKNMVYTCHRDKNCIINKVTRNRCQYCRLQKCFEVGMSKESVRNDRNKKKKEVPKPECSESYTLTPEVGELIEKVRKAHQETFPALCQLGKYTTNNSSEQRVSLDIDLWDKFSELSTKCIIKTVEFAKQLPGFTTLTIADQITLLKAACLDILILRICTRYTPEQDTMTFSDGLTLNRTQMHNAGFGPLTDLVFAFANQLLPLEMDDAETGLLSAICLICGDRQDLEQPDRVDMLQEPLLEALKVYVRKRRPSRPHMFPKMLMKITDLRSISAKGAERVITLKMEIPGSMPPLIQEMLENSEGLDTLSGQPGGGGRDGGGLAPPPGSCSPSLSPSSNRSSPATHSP

For `c1ccc(C2CO2)cc1` (centres undefined), the compound was classed as inactive in assay [1], in [2], in assay [3], in [4], in assay [5] and in assay [6]. Besides, the result in assay [7], in assay [8], in [9], in assay [10], in [11] and in assay [12] was inactive. Further, the compound was classed as inactive in [13], in assay [14], in assay [15], in assay [16], in assay [17] and in assay [18].

The AC50 is the concentration giving half of the maximal activity seen. On to `[Cl-].[Cl-].[Hg+2]`, for which the compound was classed as inactive in assay [1], in assay [2], in assay [3], in assay [5], in [6] and in assay [7]. The compound was called inactive in assay [8], in assay [10], in assay [11], in [12], in assay [13] and in assay [14]. Also, the compound was called inactive in assay [15], in assay [16], in assay [17] and in assay [18]. Besides, the concentration at half-maximal activity (AC50) in [4] is 33.4 µM (active).

Regarding `Cn1cc(-c2ccccc2)c(=O)c(-c2cccc(C(F)(F)F)c2)c1`, the AC50 was 79.1 µM (active) in assay [1]; 66.9 µM (active) in assay [2]; 73.7 µM (active) in assay [4]; 69.1 µM (active) in assay [5]; 15.3 µM (active) in assay [19]; 55 µM (active) in [10]. The outcome in assay [3], in assay [6], in [7], in assay [8], in [9] and in assay [11] was inactive. Moreover, the call in assay [12], in [20], in assay [14], in [15], in assay [16] and in assay [17] was inactive. Further, the compound was classed as inactive in [18].

In the case of `Nc1ccc(Cl)cc1N`, the call in assay [1], in [2], in [4], in assay [7], in assay [8] and in assay [19] was inactive. The result in assay [9], in [10], in assay [11], in [14], in [15] and in assay [16] was inactive. The compound was classed as inactive in [17] and in assay [18]. For the same compound, the AC50 in [3] is 6.32 µM (active); in assay [5], 0.431 µM (active); in assay [6], 9.15 µM (active); in assay [12], 28.2 µM (active).

Turning to `N#CC(Br)Br`, the compound was classed as inactive in assay [1], in assay [2], in assay [3], in assay [4], in [5] and in [6]. Besides, the call in assay [7], in assay [8], in [19], in assay [9], in assay [10] and in assay [11] was inactive. Further, the call in assay [12], in assay [13], in assay [14], in [15], in assay [16] and in assay [17] was inactive. The result in assay [18] was inactive. Moreover, in [20], the AC50 was 76.7 µM (active).

Regarding `Cc1ccc(N)cc1`, the call in [1], in assay [2], in assay [3], in assay [4], in assay [5] and in assay [6] was inactive. In addition, the call in [7], in assay [8], in assay [19], in assay [10], in [11] and in assay [12] was inactive. Moreover, the compound was classed as inactive in assay [14], in assay [15], in assay [16], in assay [17] and in assay [18].

For the origin of these results see PubChem BioAssay (EPA / NIEHS).
